According to PMC9574860, “Chemical Toolkit for PARK7: Potent, Selective, and High-Throughput” (Journal of Medicinal Chemistry, 2022):
Out of some 7,900 compounds screened, about 400 (5.1%) showed an effect of 50% or more. The sample as a whole holds a higher share of strong results than the screen did.

The compounds below were run against Parkinson's disease protein 7 (PARK7/DJ1) (human, UniProt Q99497) (assay: primary screen, percent inhibition; read as competition with a fluorescent probe by fluorescence polarization; higher = more effect of the substance). Details: 100 µM.
Parkinson's disease protein 7 (PARK7/DJ1), sequence (Q99497 whole entry, looked up, the tested form may be a part): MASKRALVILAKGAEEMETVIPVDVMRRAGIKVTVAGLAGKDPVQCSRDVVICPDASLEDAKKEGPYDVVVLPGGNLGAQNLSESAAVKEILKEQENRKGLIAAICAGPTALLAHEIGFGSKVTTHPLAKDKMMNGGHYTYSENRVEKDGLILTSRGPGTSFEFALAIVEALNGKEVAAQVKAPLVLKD
Procedure: The screen was conducted using the conditions as described above in 1536-well plates (Corning 3724) with a reaction volume of 8 μL per well. The compound library containing 7887 covalent fragments was purchased at Enamine Ltd. and received as 100 mM DMSO stocks in 384 well LDV Echo plates (Labcyte LP-0200). Stock solutions of 0.26 μM PARK7 and 80 nM JYQ-107 were prepared. Using a Labcyte Echo550 acoustic dispenser, 8 nL of the DMSO stock solution of the library compounds was transferred from the source plates into the empty 1536-well screening plates to obtain a 100 μM final compound concentration. Next, PARK7 (6 μL, final concentration 0.2 μM) was dispensed using a Biotek MultiflowFX liquid dispenser and incubated for 2 h, followed by dispensing the probe JYQ-107 (2 μL, final concentration 20 nM). After 2 h incubation, the FP signal was recorded on a BMG Labtech PHERAstar plate reader (λex/em 480/520 nm). The relative loss of FP signal compared with reference controls was used to calculate the remaining enzyme activity.

Compound	Inhibition % [%]
C=CC(=O)N1CCN(CC(C)C)C(=O)C1C (stereo not shown)	0.151
CC1C(=O)Nc2ccc(C(=O)CCl)cc21 (stereo not shown)	85.9
O=C(CCl)N1CCN(C(=O)C2CC2)CC1	56.1
O=C(CCl)Nc1ccc(N=Nc2ccccc2)cc1	5.15
O=C(O)c1cccc(CS)c1	30.4
O=C(O)c1ccoc1CS	64.1
COc1ccc2cc(CN(C)C(=O)CCl)ccc2c1	8
CN(C)C(=O)c1cccc(NC(=O)CCl)c1	12.2
CC(C)(C)c1ccc(NC(=O)CCl)cc1	100
C=CC(=O)N1CCOCC1c1cccn1C (stereo not shown)	7.42
O=C(Nc1ccccc1)NC1CN(c2ccccc2)C1=O (stereo not shown)	5.74
C=CC(=O)N1CCc2c(F)cccc2C1	6.26
COC(=O)c1cccc(NC(=O)CCl)c1	25.2
O=C(CCl)Nc1ncc([N+](=O)[O-])s1	96.3
N#Cc1ccc2cc(N)ccc2n1	101
C=CC(=O)N1CCC(n2cccc2)CC1	6.94
C=CC(=O)NC1CC(OCC)C12CCCCC2 (stereo not shown)	4.59
COc1ccc(NC(=O)C(C#N)=Cc2ccco2)cn1	10.5
O=C(CCl)NNC(=O)c1ccccc1	-3.2
Cc1cc(C(=O)CCl)c(F)cc1F	5.96
COC(=O)c1ccc(S(=O)(=O)F)cc1F	4.21
CC1CCCN(C(=O)C=Cc2cnc3ccccc3n2)C1 (stereo not shown)	9.42
O=C(NCCCS(=O)(=O)F)OCc1ccccc1	95.8
CN(C)C=C(C#N)c1ccccn1	19.1
Cc1cc(-n2c(C)cc(C(=O)CCl)c2C)no1	7.75
N#Cc1cc(C(=O)Nc2ccccc2)c(N)nc1S	1.51

Compound	Inhibition % [%]
N#Cc1ccc(Cl)c(Cl)n1	5.12
OB(O)c1ccc(OCC(F)(F)F)cc1F	13
CC1=NOC(=O)C1CC(=O)O (stereo not shown)	99
CC1(C)OB(c2cc(-c3ccccc3)co2)OC1(C)C	85.9
NC(=O)Cc1cc(=O)[nH]c(S)n1	52.6
N#Cc1ccc(Cl)cc1N1CCC(C2OCCO2)CC1	2.51
Cl.O=S(=O)(F)C1CCCNC1 (stereo not shown)	8.33
O=C(CCl)Nc1ccc(F)cc1	25.3
O=C(NCCC(=O)N1CCCCC1)c1cc(S(=O)(=O)F)c[nH]1	5.43
CCn1nc2c(cc1=O)CN(C1CC(C)OC1=O)CC2 (stereo not shown)	61.4
Cc1ccc(NC(=O)CN(C)C(=O)CCl)cc1	96.5
O=C(CCl)NC(=O)c1ccc(OC(F)F)cc1	28.9
C=CC(=O)N1CCC2(CCOCC2)CC1	5.66
O=C(O)CCNS(=O)(=O)C=Cc1ccccc1	6.07
O=C(CCl)NC(=O)Nc1ccc2c(c1)OCCCO2	7.15
C=CC(=O)Nc1ccc(C)cn1	0.151
Cn1ccc(NS(=O)(=O)C=Cc2ccccc2)n1	11.1
C=CC(=O)NCC1CCC2(CCCC2)O1 (stereo not shown)	4.84
O=c1[nH]nc(-c2ccco2)o1	50.5
N#CC(=Cc1ccc(CSC(F)F)o1)C(N)=O	16.4
CS(=O)(=O)n1cc(N)cn1	10.7
C=CC(=O)NCCC1CCOC1 (stereo not shown)	4.58
CCc1cc(S(=O)(=O)n2ccnc2)ccc1OC	7.72
Sc1ccc2ccccc2n1	14.2
O=C(CCl)NC1CCCC1	15.6
C=CC(=O)Nc1cc(S(=O)(=O)N(C)C)ccc1Cl	6.55

Compound	Inhibition % [%]
O=C(NCc1ccccc1)N1CCCCC1C1OCCO1 (stereo not shown)	6.92
O=C(CCl)Nc1ccc(-c2ccccc2)cc1	4.3
CN(CC(=O)Nc1ccc(Cl)cc1)C(=O)CCl	75.9
C=CC(=O)N1CCCC(c2nc(C)c(C)s2)C1 (stereo not shown)	6.18
CCN1CCN(c2oc(C3CC3)nc2C#N)CC1	1.62
N#Cc1ccc(N2CCC3(CCOC3)C2)cn1 (stereo not shown)	-4.97
COc1ccc(C(=O)NNC(=O)CCl)cc1	-3.11
Cc1c(NC(=O)c2cccnc2S)cnn1CCC(C)C	3.61
N#Cc1[nH]c2ccccc2c1N	72.9
N#Cc1cnccc1S	92.5
COc1cc(OC)c(C(=O)CCl)c(OC)c1	5.2
CN(Cc1cc(Br)cs1)C(=O)CCl	42.9
CC(C#N)NS(=O)(=O)c1ccc(S(=O)(=O)F)cc1 (stereo not shown)	23.5
COC(=O)Nc1ccc(S(=O)(=O)F)cc1	34.7
O=C(CCl)Nc1ccccc1C(F)(F)F	11.7
CN1CCCN(C(=O)c2ccc(S(=O)(=O)F)cc2)c2ccccc21	17.9
Cc1ccc(NC(=O)NC(=O)CCl)cc1	8.73
N#Cc1ccn(-c2ccccc2)n1	6.25
N#Cc1ccnc(C(=O)O)c1	1.71
C=CC(=O)N1CCC(C)C(OC)C1 (stereo not shown)	7.85
Cc1csc(-n2c(C)cc(C(=O)CCl)c2C)n1	51
C=CC(=O)NCc1cc2n(n1)CCCC2	10.1
O=C(CCl)C1CCCCO1 (stereo not shown)	94.5
O=C(CCl)Nc1ccc2c(c1)OC1(CCCC1)O2	78.4
N#CC1(NC(=O)CCl)CCC1	20.1
C=CC(=O)NC1COC(C2CC2)C1 (stereo not shown)	4.28

Compound	Inhibition % [%]
CCN(C(=O)CCl)C1CC1	5.24
COc1ccccc1-c1nnc(-c2ccc(S(=O)(=O)F)cc2)o1	9.83
O=C(CCl)Nc1ccc2ccccc2c1	55.8
Cn1cc(NC(=O)CN2CCSC2=O)cn1	71.6
COc1ccc(C2CCCN2C(=O)n2ccnc2)cc1 (stereo not shown)	6.77
COCCNC(=O)C(C#N)=Cc1c(Cl)cccc1Cl	2.17
O=C(CCl)c1cc(F)ccc1O	38.8
O=C(CCl)c1cn(-c2ccc(F)cc2)nn1	5.02
CCCc1nnc(NS(=O)(=O)c2cccc(S(=O)(=O)F)c2)o1	98.8
O=C(O)C1COCCN1C(=O)C=Cc1ccc(Cl)s1 (stereo not shown)	13.1
N#Cc1ccccc1OS(=O)(=O)c1nccs1	25.6
C=CC(=O)N1CCC(c2ncno2)CC1	9.72
C=CC(=O)NCC1CCC=CO1 (stereo not shown)	6.04
C=CC(=O)Nc1nc(COC)cs1	8.35
O=C(CCl)NCc1ccc(Cl)cc1	2.75
Cl.NCCN1C(=O)CSC1=O	75.6
COc1cc(NC(=O)OC(C)(C)C)ccc1B1OC(C)(C)C(C)(C)O1	14.5
O=C(O)Cn1nc(-c2ccc(F)cc2)oc1=O	12.4
O=C(O)CC1OCCCO1	-4.03
Cc1cc(C=C(C#N)C(=O)O)c(C)n1CC1CCCO1 (stereo not shown)	11.7
CCCn1c(C)cc(C(=O)CCl)c1C	56
CN1CCC(CNc2ccc(C#N)nc2)CC1	1.29
COc1cc(S(=O)(=O)F)ccc1O	17.3
O=S(=O)(c1cc(Cl)ccc1Cl)n1ccnc1	7.81
O=S(=O)(F)c1ccc(C(F)(F)F)cn1	6.36
Cc1ccc(CNC(=O)CCl)s1	3.17

Compound	Inhibition % [%]
NC(=O)c1coc(C(=O)CCl)c1	96.3
C=CC(=O)NCC1c2ccccc2C(=O)N1C (stereo not shown)	7.14
C=CC(=O)Nc1cccc(C(=O)O)c1	4.88
C=CC(=O)N1CCC(c2nc(C(F)(F)F)c[nH]2)CC1	0.0839
O=S(=O)(F)c1cccc(S(=O)(=O)Nc2cccnc2O)c1	99.4
O=C(NCCS(=O)(=O)F)c1ccccc1	13.4
CN(Cc1cccc(C(F)(F)F)c1)C(=O)CCl	37.1
CNC(=O)n1ccnc1	75.1
N#Cc1ccc(NC(=O)CCl)cc1Cl	29.1
O=S(=O)(F)c1ccc(S(=O)(=O)Nc2ccncc2)cc1	8.89
O=C(CCl)NC(=O)Nc1ccc(Br)cc1	23.3
Cn1cc(NS(=O)(=O)c2cccc(S(=O)(=O)F)c2)ccc1=O	103
O=C(CCl)NCc1cccc(Oc2ccccc2)c1	22.5
Cc1nc(S)c(C#N)cc1C(=O)Nc1ccccc1	10.1
CS(=O)(=O)n1cnc2ccccc21	11.4
Fc1ccc(C2CO2)nc1 (stereo not shown)	4.53
O=S(=O)(F)CCc1ccccc1	4.21
Cc1c(C#N)c(NC(=O)CCl)n(-c2ccc(F)cc2)c1C	1.78
COc1ccc2[nH]c(C)c(C(=O)CCl)c2c1	4.84
O=C(CCl)c1c[nH]c2ccccc12	37.9
N#Cc1cc(Cl)nc(C2CC2)n1	4.67
O=C(CCl)Nc1ccc(OCc2ccccc2)cc1	28.9
O=C(CCl)Nc1ccc(F)cc1F	23.9
NC(=O)C1CCCN(S(=O)(=O)C=Cc2ccccc2)C1 (stereo not shown)	6.58
Cc1cccc(OCCNC(=O)CCl)c1	12.5
ClCCCc1cccnc1	7.37
